Inconclusive results are not listed. Where a call stands in place of a potency, no number is given. Activity calls are given as the source filed them. Calls follow the shape of the dose curve; as a rule, active = well fitted inhibition curve with a large enough effect; inconclusive = small, poorly fitted or top-dose-only effect; inactive = flat fitted curve, though single readings scatter.

For 16 compounds, Potency results are on record in PubChem BioAssay (NCATS).

Sequence of Calcium and integrin-binding protein 1 (Homo sapiens) (Q99828 whole entry, looked up): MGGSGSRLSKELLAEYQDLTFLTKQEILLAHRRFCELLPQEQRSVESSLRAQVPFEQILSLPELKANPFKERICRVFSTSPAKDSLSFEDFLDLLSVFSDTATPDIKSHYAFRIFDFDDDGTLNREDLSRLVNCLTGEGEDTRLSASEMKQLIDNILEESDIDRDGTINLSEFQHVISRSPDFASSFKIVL

This assay has as its target Calcium and integrin-binding protein 1 (Homo sapiens) (UniProt Q99828). In words: Primary qHTS for Identification of Calcium Integrin Binding Protein 1 (CIB1) Competitor (AID 1508620).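 Also: GST tagged CIB1 binding a fluorescein labelled alphaIIb integrin peptide tracer; top concentration of the series differs between compounds.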 The following applies: CIB1-GST / FITC-alphaIIb peptide fluorescence polarization; series mostly up to 114 µM. In a few lines:
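CIB1-GST (1 uM final) and compound incubated 15 min at room temperature before adding FITC-alphaIIb peptide tracer (100 nM final). Competition for binding read by fluorescence polarization (ex 480, em 540) after another 15 min at room temperature.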
Background: Quantitative high-throughput screening tests each substance at several concentrations.
Regarding `Cc1ccc(N[S+](=O)([O-])c2cc3c(cc2Cl)NC(=O)CO3)cc1Br`, the Potency result was “inactive”.
For the compound `Cc1cnc(-c2ccccc2C(F)F)nc1NCc1ccc(-n2ccnn2)cc1`, the Potency result is “inactive”.
As to `CCOC(=O)C1CCN(C(=O)C2(NC(=O)Nc3ccccc3Cl)CCCCC2)CC1`, the Potency result is “inactive”.
In the case of `Cc1ccccc1S(=O)(=O)N1CCc2cc(-c3nc(NC(=O)Cc4ccc5c(c4)OCO5)sc3C)ccc21`, the Potency result was “inactive”.
With `NC(=O)c1cccc(-c2noc(-c3ccccc3F)n2)c1`, the Potency result was “inactive”.
The value for `Cc1cc(C)nc(NC(=S)N2CCN(c3ccc4c(c3)OCO4)CC2)c1` was “inactive”; that for `O=C(O)c1ccc2c(c1)C(=O)N([C@H](Cc1ccc(-c3ccccc3)cc1)C(=O)O)C2=O` was “inactive”; that for `Cc1sc(NC(=O)Cc2ccc3c(c2)OCO3)nc1-c1ccc2c(c1)CCN2C(=O)c1ccccc1Cl` was “inactive”.
For `Cc1cccc(-n2cnc3cc(C(=O)N4CCN(C)CC4)ccc32)c1`, the Potency result is “inactive”.
For `O=C1CCCC2=C1C(c1[nH]ncc1Cl)NC(=NCc1ccccc1)N2` (stereo unspecified), the Potency entry was “inactive”.
In the case of `c1nc(NC[C@@H]2CCCO2)c2cc(-c3ccc4c(c3)OCO4)ccc2n1`, the Potency result was “inactive”.
With `COC/C=C/c1cc(F)c(S(=O)(=O)N2CCN(S(=O)(=O)c3ccc4c(c3)OCCO4)CC2)cc1F`, the Potency entry is “inactive”.
For `Cc1cccc(NC(=O)c2cnn3c(C)cc(C)nc23)c1`, the Potency entry is “inactive”.
As for `O=C(Nc1ccccc1)C1CCN(c2nc(-c3ccc(Br)cc3)cs2)CC1`, the Potency entry is “inactive”.
Regarding `O=[S+]([O-])(c1ccc2c(c1)OCCO2)N1CCN([S+](=O)([O-])c2ccc(F)cc2Br)CC1`, the Potency entry was “inactive”.
Take `CCNc1ncnc2ccc(-c3ccc4c(c3)OCO4)cc12`: the Potency entry is “inactive”.
